# Test results from PubChem BioAssay (NCATS).
# Values joined by “and” are separate entries in the source; they are usually repeats but may differ in a detail not shown here. Equal entries are not always repeated. Records with an inconclusive call do not appear. Entries that show only a call come without a potency. Values without a mark were called inactive. Active and inactive are the calls of the source. Calls follow the shape of the dose curve; as a rule, active = well fitted inhibition curve with a large enough effect; inconclusive = small, poorly fitted or top-dose-only effect; inactive = flat fitted curve, though single readings scatter. Where a SMILES comes first, the peptide text is derived from it. [ ]: non-standard residue; d: D form. dPhe(4-Cl) = N[C@H](Cc1ccc(Cl)cc1)C(=O)O; d2Nal = N[C@H](Cc1ccc2ccccc2c1)C(=O)O; dCit = NC(=O)NCCC[C@@H](N)C(=O)O; d3Pal = N[C@H](Cc1cccnc1)C(=O)O
# What was measured:
# [1] = target: Calcium and integrin-binding protein 1 (Homo sapiens) (UniProt Q99828); experiment: Primary qHTS for Identification of Calcium Integrin Binding Protein 1 (CIB1) Competitor (AID 1508620);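 also: GST tagged CIB1 binding a fluorescein labelled alphaIIb integrin peptide tracer; top concentration of the series differs between compounds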
# Outline: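 Fluorescence polarization competition: GST-tagged CIB1 (1 uM final) preincubated with compound 15 min at room temperature, then FITC-labelled alphaIIb peptide (100 nM final) added. After 15 min at room temperature, polarization read at Ex 480/Em 540.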
# [2] = Primary qHTS for inhibitors of nuclear receptor binding SET domain protein 2 (NSD2) in an isogenic RCH-ACV NSD2 p.E1099K mutant (9B) (AID 1645876); also: nearly all actives have a fitted effect of over 70% in size; also: potency is read from the fitted curve at half-maximal effect
# Calcium and integrin-binding protein 1 (Homo sapiens), sequence (Q99828 whole entry, looked up): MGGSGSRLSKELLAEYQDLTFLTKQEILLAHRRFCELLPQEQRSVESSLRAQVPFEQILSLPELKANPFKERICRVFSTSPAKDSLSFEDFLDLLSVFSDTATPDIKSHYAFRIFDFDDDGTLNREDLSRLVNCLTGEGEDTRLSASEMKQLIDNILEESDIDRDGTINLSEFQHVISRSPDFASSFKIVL
smiles,measurement,setting,value
COC(=O)C1=COC(OC2OC(CO)C(O)C(O)C2O)C2C1C=CC2(O)CO (stereo unspecified),Potency,[1],inactive
same,Potency,[2],inactive
CC1C=CC2CCCCC2C1CCC1CC(O)CC(=O)O1 (stereo unspecified),Potency,[1],inactive
same,Potency,[2],inactive
C[C@@H]1O[C@@H](O[C@H]2[C@H](O[C@H]3CC[C@@]4(C)C(CC[C@]5(C)C4CC=C4[C@@H]6CC(C)(C)CC[C@]6(C(=O)O[C@@H]6OC[C@H](O)[C@H](O)[C@H]6O[C@@H]6O[C@@H](C)[C@H](O[C@@H]7O[C@H](CO)[C@@H](O)[C@H](O)[C@H]7O)[C@H](O)[C@H]6O)[C@H](O)C[C@]45C)C3(C)C)O[C@H](CO)[C@@H](O[C@@H]3OC[C@@H](O)[C@H](O)[C@H]3O)[C@@H]2O)[C@H](O)[C@H](O)[C@H]1O (stereo partly specified),"activity change, negative = inhibition",[1],-1.57% [at 12.4 µM]
same,"activity change, negative = viability loss",[2],-6.56% [at 9.23 µM]
Cn1c(=O)cc(N2CCCC(N)C2)n(Cc2cc(F)ccc2C#N)c1=O (stereo unspecified),Potency,[1],inactive
same,Potency,[2],inactive
CC(=O)OC1C(OC(=O)c2ccccc2)C2C(C)(C)CC(=O)CC2(C)C23CCC(C)(C2)C(O)CC13 (stereo unspecified),Potency,[1],inactive
same,Potency,[2],inactive
Cc1ccc(C(=O)N(CCCN)C(c2nc3cc(Cl)ccc3c(=O)n2Cc2ccccc2)C(C)C)cc1 (stereo unspecified),Potency,[1],inactive
same,Potency,[2],0.0058 µM (active)
CC(=O)N[C@H](Cc1ccc2ccccc2c1)C(=O)N[C@H](Cc1ccc(Cl)cc1)C(=O)N[C@H](Cc1cccnc1)C(=O)N[C@@H](CO)C(=O)N[C@@H](Cc1ccc(O)cc1)C(=O)N[C@H](CCCNC(N)=O)C(=O)N[C@@H](CC(C)C)C(=O)N[C@@H](CCCN=C(N)N)C(=O)N1CCC[C@H]1C(=O)N[C@H](C)C(N)=O (Ac-[d2Nal][dPhe(4-Cl)][d3Pal]SY[dCit]LRP[dA]-NH2),Potency,[1],inactive
same,Potency,[2],inactive
CO[C@@H](C)Cn1c(=O)n(C)c2cnc3ccc(-c4cncc(C(C)(C)O)c4)cc3c21,Potency,[1],inactive
same,Potency,[2],0.166 µM (active)
CC1(C)CC[C@]2(C(=O)O[C@@H]3O[C@H](CO)[C@@H](O)[C@H](O)[C@H]3O)CC[C@]3(C)C(=CCC4[C@@]5(C)C[C@@H](O)[C@H](O)C(C)(C)C5[C@H](O)C[C@]43C)[C@@H]2[C@@H]1O (stereo partly specified),Potency,[1],inactive
same,Potency,[2],inactive
CC1(CCOC2OC(CO)C(O)C(O)C2O)CCC23OC2(C1)C(O)CC1C(C)(C(=O)O)CCCC13C (stereo unspecified),Potency,[1],inactive
same,Potency,[2],inactive
COc1cc(/C=C/C=O)cc(OC)c1O[C@@H]1O[C@H](CO)[C@@H](O)[C@H](O)[C@H]1O,Potency,[1],inactive
same,Potency,[2],inactive
CC(=O)OC1CC2(C)C3=CCC4(C)C5C(O)C(O)C(C(C)C)C5(C)CCC4(C)C3CCC2C(C)(C)C1OC1OC(CO)C(O)C(O)C1O (stereo unspecified),Potency,[1],inactive
same,Potency,[2],inactive
C/C(=C\CCC1(C)C2CCC(C2)C1(C)O)C(=O)O (stereo unspecified),Potency,[1],inactive
same,Potency,[2],inactive
C=C1C[C@]23C[C@H]1CC[C@H]2C1=C[C@H]2OC(=O)[C@@](C)([C@H]1[C@@H]3C(=O)O)[C@H]2O,Potency,[1],inactive
same,Potency,[2],inactive
COc1ccc(C(O)C(C)OC2OC(CO)C(O)C(O)C2O)cc1 (stereo unspecified),Potency,[1],inactive
same,Potency,[2],inactive
C/C=C1\[C@H](OC2OC(COC3OC(CO)C(O)C(O)C3O)C(O)C(O)C2O)OC=C(C(=O)OC)[C@H]1CC(=O)OCCc1ccc(O)cc1 (stereo partly specified),Potency,[1],inactive
same,Potency,[2],inactive
CCC1C(=O)OC23C=C[C@@H]4C(C(=O)O)=CO[C@H](O[C@@H]12)[C@@H]43 (stereo partly specified),Potency,[1],inactive
same,Potency,[2],25.8 µM (active)
CC(=O)O[C@@H]1[C@@H](O)[C@H](O[C@H]2CC[C@]34C[C@]35CC[C@]3(C)[C@@H]([C@@]6(C)CC[C@@H](C(C)(C)O)O6)[C@@H](O)C[C@@]3(C)[C@@H]5C[C@H](O[C@@H]3O[C@H](CO)[C@@H](O)[C@H](O)[C@H]3O)[C@H]4C2(C)C)OC[C@H]1O,Potency,[1],inactive
same,Potency,[2],inactive
CC(C)=CCC(O)/C(C)=C/CO[C@@H]1O[C@H](CO)[C@@H](O)[C@H](O)[C@H]1O (stereo partly specified),Potency,[1],inactive
same,Potency,[2],inactive
COc1c(C)c(OCC(O)C(C)(C)O)cc2c1COC2=O (stereo unspecified),Potency,[1],inactive
same,Potency,[2],inactive
CC1(C(=O)O)CCCC2(C)C3CCC4CC3(CCC12)CC4=O (stereo unspecified),Potency,[1],inactive
same,Potency,[2],inactive
C/C=C/C=C/C(O)=C1\C(O)=C(C)C(=O)[C@@]2(C)OC(=O)[C@@](C)(NC(=O)/C=C/C(=O)O)[C@@H]12,Potency,[1],inactive
same,Potency,[2],inactive
CC(C)CC1NC(=O)C(C)NC(=O)C(CC(C)C)OC(=O)CCCNC1=O (stereo unspecified),Potency,[1],inactive
same,Potency,[2],inactive
Nc1nc2c(ncn2[C@@H]2O[C@@H]3COP(=O)(O)O[C@H]3[C@H]2O)c(=O)[nH]1,Potency,[1],inactive
same,Potency,[2],inactive
CC1OC(OC2CCC3(C)C(CCC4(C)C3CC=C3C5CC(C)(C)CCC5(C(=O)OC5OC(CO)C(O)C(O)C5O)CCC34C(=O)O)C2(C)C)C(O)C(O)C1O (stereo unspecified),Potency,[1],inactive
same,Potency,[2],inactive
CC(=O)c1cc2c(cc1O)OC(C)(C)C=C2,Potency,[1],inactive
same,Potency,[2],inactive
CC1=C(CO)C(=O)O[C@@H]([C@@H](C)[C@H]2CC[C@H]3[C@@H]4C[C@H]5O[C@]56[C@@H](O)C=CC(=O)[C@]6(C)[C@H]4CC[C@]23C)C1,Potency,[1],inactive
same,Potency,[2],448 nM (active) and 263 nM (active)
COCCOc1cnc2ccn([C@H](C)c3nnc4c(F)cc(-c5cnn(C)c5)cn34)c(=O)c2c1,Potency,[1],inactive
same,Potency,[2],inactive
CC1(C)CC[C@@]2(C(=O)O[C@@H]3O[C@H](CO)[C@@H](O)[C@H](O)[C@H]3O)C(C1)C1=CCC3[C@@]4(C)CC[C@@H](O[C@@H]5O[C@H](C(=O)O)[C@@H](O[C@@H]6OC[C@@H](O)[C@H](O)[C@H]6O)[C@H](O[C@@H]6OC[C@](O)(CO)[C@H]6O)[C@H]5O)C(C)(C)C4CC[C@@]3(C)[C@]1(C)C[C@H]2O (stereo partly specified),Potency,[1],inactive
same,"activity change, negative = viability loss",[2],-47.8% [at 9.23 µM]
CC(=O)OC12COC1CC(O)C1(C)C(=O)C(O)C3=C(C)C(OC(=O)C(O)C(NC(=O)OC(C)(C)C)c4ccccc4)CC(O)(C(OC(=O)c4ccccc4)C21)C3(C)C (stereo unspecified),Potency,[1],inactive
same,Potency,[2],0.0065 µM (active)
O=S(=O)(c1ccc(S(=O)(=O)n2cnc3ccccc32)cc1)N1CCCCCC1,Potency,[1],inactive
same,Potency,[2],inactive
C=C(CO[C@@H]1O[C@H](CO[C@@H]2OC[C@](O)(CO)[C@H]2O)[C@@H](O)[C@H](O)[C@H]1O)C1Cc2cc(C(C)=O)ccc2O1 (stereo partly specified),Potency,[1],inactive
same,Potency,[2],inactive
C#CC[C@H](c1nc2cc(Cl)ccc2c(=O)n1Nc1ccccc1)N(CCCN)C(=O)c1cccc(Cl)c1F,Potency,[1],inactive
same,Potency,[2],0.372 µM (active)
C/C=C1\[C@H](O[C@@H]2O[C@H](CO)[C@@H](O)[C@H](O)[C@H]2O)OC=C2C(=O)OCCc3ccc(O)c(c3)Oc3ccc(cc3)CCOC(=O)C[C@H]21,Potency,[1],inactive
same,Potency,[2],inactive
O=C(N/N=C/c1ccc(O)c(O)c1)c1cc2ccccc2cc1O,Potency,[1],inactive
same,Potency,[2],6.82 µM (active)
CO[C@H]1/C=C/[C@@](C)(O)/C=C/C(=O)O[C@H](C)[C@@H](C)CC/C=C/1C,Potency,[1],inactive
same,Potency,[2],14.2 µM (active)
CCCC(=O)NCCc1csc(-c2ccc(Cl)cc2)n1,Potency,[1],inactive
same,Potency,[2],12.9 µM (active)
CCOCc1cc(OC)c(-c2ccc(C[C@H](NC(=O)c3c(F)cccc3F)C(=O)O)cc2)c(OC)c1,Potency,[1],inactive
same,Potency,[2],inactive
C=C1CCC2C(C)(C)C(O)CCC2(C)C1CCC(C)CCOC(C)=O (stereo unspecified),Potency,[1],inactive
same,Potency,[2],inactive
COC(=O)C1=CO[C@@H](O[C@@H]2O[C@H](CO)[C@@H](O)[C@H](O)[C@H]2O)[C@@H]2C(COC(C)=O)=C[C@H](O)[C@H]12,Potency,[1],inactive
same,Potency,[2],inactive
O=C(/C=C/c1ccc(O)cc1)OC1[C@H](O)CC(O)(C(=O)O)C[C@H]1O (stereo partly specified),Potency,[1],inactive
same,Potency,[2],inactive
C=C(C)C(=O)O[C@H]1C[C@@](C)(O)C(=O)CC(O)/C(C)=C\[C@H]2OC(=O)C(=C)[C@H]12 (stereo partly specified),Potency,[1],inactive
same,Potency,[2],4.01 µM (active)
CC(=O)N[C@H]1[C@H](O[C@H]2CC[C@@]3(C)C(CC[C@]4(C)C3CC=C3[C@@H]5CC(C)(C)CC[C@]5(C(=O)OC5OCC(O)C(O)C5O)CC[C@]34C)C2(C)C)O[C@H](COC2OC(C)C(O)C(OC3OC(C)C(O)C(O)C3O)C2O)[C@@H](O)[C@@H]1O (stereo partly specified),Potency,[1],inactive
same,outcome,[2],inactive [at 9.23 µM]
CC(C)(C)C(=O)CN1C(=O)[C@H](NC(=O)Nc2cccc(C(=O)O)c2)CN(C2CCCCC2)c2ccccc21,Potency,[1],inactive
same,Potency,[2],inactive
CC12CCC3c4ccc(O)cc4CCC3C1CC(OC1OC(C(=O)O)C(O)C(O)C1O)C2O (stereo unspecified),Potency,[1],inactive
same,Potency,[2],inactive
O=C1NC(Cc2c[nH]c3ccccc23)C(=O)NC1Cc1c[nH]c2ccccc12 (stereo unspecified),Potency,[1],inactive
same,Potency,[2],inactive
CC(C)C1=CC2C(CC[C@]2(C)O)[C@](C)(O)CC1 (stereo partly specified),Potency,[1],inactive
same,Potency,[2],inactive
CC1(C)CC[C@]2(C(=O)O)CC[C@]3(C)C(=CCC4[C@@]5(C)CC[C@H](O[C@@H]6O[C@H](C(=O)O)[C@@H](O[C@@H]7OC[C@@H](O)[C@H](O)[C@H]7O)[C@H](O)[C@H]6O)C(C)(C)C5CC[C@]43C)C2C1O (stereo partly specified),Potency,[1],inactive
same,Potency,[2],inactive
CC1OC2OC(=O)C3(C)CC4=C(CO)C5=C(CC(=O)C4(C)C(C1=O)C23)C(C)(C)OC(=O)C5 (stereo unspecified),Potency,[1],inactive
same,Potency,[2],inactive
C[C@H]1CC[C@@H]2N(C1)C[C@@H]1[C@H]([C@@H](O)[C@H](O)[C@]3(O)[C@H]1C[C@@]14OC5(O)[C@@H](C[C@@H](O)[C@@H]31)[C@]4(C)CC[C@@H]5O)[C@]2(C)O,Potency,[1],inactive
same,Potency,[2],inactive
CC(C)=CCC/C(C)=C/CCC1(C)Oc2c(c(O)cc3c2CN(C(CCC(=O)O)C(=O)O)C3=O)CC1O (stereo unspecified),Potency,[1],inactive
same,Potency,[2],inactive
C/C(=C\CCC(C)CCO)C(=O)OC1(C)CCC2C(C(=O)O)=COC(OC3OC(CO)C(O)C(O)C3O)C21 (stereo unspecified),Potency,[1],inactive
same,Potency,[2],inactive
CC(=O)O[C@@H]1[C@@H](CO)O[C@@](CO)(O[C@H]2O[C@H](COC(=O)/C=C/c3ccccc3)[C@@H](O)[C@H](O)[C@H]2O)[C@H]1O,Potency,[1],inactive
same,Potency,[2],inactive
